Data on 68 molecules can be found in PubChem BioAssay AID2546 (National Center for Advancing Translational Sciences (NCATS), 2010).

Out of some 310,000 compounds screened, about 11,000 (3.5%) were called active. Another 8% or so got no clear call; they are omitted. The list comes from a sample in which actives are over-represented; it also holds similar structures and randomly drawn compounds. A number with no mark means an inactive call. Calls come from the whole dose curve; as a rule, active = well fitted inhibition curve with a large enough effect; inconclusive = small, poorly fitted or top-dose-only effect, or effect the other way; inactive = flat fitted curve, though single readings scatter.
% is set by controls: 0 for no effect and ±100 for the full control effect; potency is the fitted concentration of half-maximal effect.

A short description of this experiment: VP16 counterscreen qHTS for inhibitors of ROR gamma transcriptional activity.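 Note: Gal4-VP16 expression switched on by copper sulfate through the metallothionein promoter; nearly all actives have a fitted effect of over 50% in size.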 The settings on record: Drosophila S2 Gal4-VP16 UAS-luciferase, luminescence, 20 h; series mostly up to 53.6 µM; activity, negative = inhibition: at the top concentration. The text has this:
NIH Molecular Libraries Probe Production Network [MLPCN]
NIH Chemical Genomics Center [NCGC]
Assay Provider: Dan Littman, New York University
The retinoic acid-related orphan receptor (ROR) gamma is a transcription factor that has a central role in the differentiation of Th17 cells, a subset of T helper cells that secrete the inflammatory cytokines IL-17, IL-17F, and IL-22. Th17 cells have been implicated in graft versus host disease, autoimmune disease and asthma. ROR gamma is induced in naive T helper cells in the presence of TGF-beta combined with IL-6, IL-21, or IL-23, and thereafter directs the expression of the Th17 lineage cytokines. To identify nonspecific inhibitors, a Drosophila Schneider cell line was stably transfected with two vectors: a gene expressing a fusion of the Gal4 DNA binding domain and VP16 transactivation domain under the control of the metallothionine promoter and a Photinus luciferase reporter regulated by the Gal4 binding site enhancer, UAS. […] Small molecule inhibitors that inhibit components common to the RORgt and VP16 assays, such as the Gal4 DNA binding domain or the UAS luciferase reporter, will be active in both assays and thus scored as nonspecific.
For screening, 600 cells in 4 uL/well were dispensed into white solid 1536-well plates (Grenier) using a solenoid-based dispenser. Following transfer of 23 nL compound or DMSO vehicle by a pin tool, the plates were incubated 1 hr at ambient temperature, and 1 uL/well copper sulfate (700 uM final concentration) was added. The plates were centrifuged 15 s at 1000 RPM and incubated 20 hr at ambient temperature. After addition of 1.5 uL Photinus luciferase detection reagent, the plates were incubated 10 min at ambient temperature and then read by a ViewLux (Perkin Elmer) to detect luminescence.
On the technique in general: The purpose of a counterscreen is to sort out artefacts and off-target activity.
`Fc1cccc2ncnc(OCc3ccccc3)c12`: the “activity, negative = inhibition” value is 6.7%.

On to `CCn1c(/C=C/c2ccc([N+](=O)[O-])o2)nc2ccccc2c1=O`, for which the Potency was 11.2 µM (active).

In the case of `Cc1occc(=O)c1OCc1ccc(F)cc1`, the “activity, negative = inhibition” value is 10.2%.

With `O=C(CCc1nnc2ccc(NCc3ccccc3Cl)nn12)NCC1CCN(C2CCCC2)C1` (stereo not drawn), the “activity, negative = inhibition” value was 0.0006%.

`COC(=O)c1ccc(N2CCOCC2)c(NC(=O)c2ccc3c(c2)OCCO3)c1`: the “activity, negative = inhibition” value was 2.79%.

As to `COc1ccc(NC(=O)CCNC(=O)Cn2cnc3sc4c(c3c2=O)CCCC4)cc1OC`, the “activity, negative = inhibition” value is -3.23%.

Take `COc1ccc(NC(=O)CCCNC(=O)Cn2cnc3sc4c(c3c2=O)CCCC4)cc1OC`: the “activity, negative = inhibition” value is -15.7%.

As for `Cn1c(-c2ccco2)nc2cc3ccccc3cc21`, the Potency is 11.2 µM (active).

With `CNC(=O)C1CCN(S(=O)(=O)c2c(C)noc2/C=C/c2cccc(C)c2)CC1`, the “activity, negative = inhibition” value is 4.05%.

As to `O=C(Cc1ccccc1F)NC1CCSc2ccccc21` (stereo not drawn), the “activity, negative = inhibition” value was -6.64%.

For `O=C(CSc1ncn[nH]1)Nc1nc(-c2cccc([N+](=O)[O-])c2)cs1`, the Potency was 17.8 µM (active).

For `COc1ccc2nc(NC(=O)NC3CCCCC3)sc2c1`, the “activity, negative = inhibition” value was -13.1%.

`Cc1ccc(Nc2nc(-c3ccc(O)cc3O)cs2)nc1`: the Potency is 11.2 µM (active).

`CCOc1ccc2nc(NC(=O)CSc3nc4c(c(=O)n(C)c(=O)n4C)n3CC)sc2c1`: the “activity, negative = inhibition” value was -0.859%.

With `CCC(=O)c1ccc(OCC(=O)Nc2ccc3nc(C)sc3c2)cc1`, the “activity, negative = inhibition” value was -0.0332%.

Turning to `COc1ccc2nc(Nc3nc(-c4ccncc4)cs3)sc2c1`, the “activity, negative = inhibition” value was 20.5%.

As for `O=C(Nc1cccc(-c2cscn2)c1)C1CCN(Cc2ccsc2)CC1`, the “activity, negative = inhibition” value was -12.3%.

For `Cc1cc2cc(CNC(=O)c3ccc(S(=O)(=O)N4CCOCC4)cc3)ccc2[nH]1`, the “activity, negative = inhibition” value was 0.527%.

On to `CC(=O)Oc1c2c(c3c(c1CC=C(C)C)O[C@@]14C(=CC5CC1C(C)(C)OC4(C/C=C(\C)C(=O)O)C5=O)C3=O)OC(C)(CCC=C(C)C)C=C2` (stereo partly drawn), for which the Potency was 5.62 µM (active).

Regarding `CCc1cccc(CC)c1NC(=S)Nc1ccc2cn[nH]c2c1`, the “activity, negative = inhibition” value was -6.5%.

Consider `Cc1cc(Cl)ccc1C(=O)C1CCCN(C(=O)c2nonc2C)C1` (stereo not drawn), for which the “activity, negative = inhibition” value is -0.528%.

As to `Nc1nc(-c2ccccc2)cc(-c2ccccc2)n1`, the “activity, negative = inhibition” value was 27.7%.

With `Cc1ccc(S(=O)(=O)N2CCOCC2)cc1C(=O)NC(=S)N(Cc1ccccc1)C(C)C`, the Potency is 3.98 µM (active).

In the case of `CC(=O)Nc1ccc(NC(=O)C(C)OC(=O)c2ccccc2C(=O)c2ccc(Cl)c([N+](=O)[O-])c2)cc1` (stereo not drawn), the “activity, negative = inhibition” value was -19.4%.

As for `COC(=O)c1cc(NC(=O)Cc2ccccc2[N+](=O)[O-])ccc1Cl`, the “activity, negative = inhibition” value was -2.17%.

As to `Cc1ccccc1OCC(=O)Nc1nnc(S(=O)(=O)N2CCCC2)s1`, the “activity, negative = inhibition” value is -0.118%.

Turning to `O=C(Nc1ccc(Cl)cn1)Nc1cccs1`, the Potency is 14.1 µM (active).

`Cc1nc2sc(C(c3ccco3)N3CCOCC3)c(O)n2n1` (stereo not drawn): the “activity, negative = inhibition” value was -7.3%.

For `OC(COc1ccc2ccccc2c1)CN1CCOCC1` (stereo not drawn), the “activity, negative = inhibition” value was -12.1%.

On to `COC(=O)c1ccc2c(C(C)(C)O)c(C(C)(C)O)[nH]c2c1`, for which the “activity, negative = inhibition” value was 4.95%.

Regarding `O=C(NCCNc1ccc([N+](=O)[O-])cc1Cl)c1ccccc1F`, the “activity, negative = inhibition” value is 2.95%.

In the case of `COC(=O)c1cc(NC(=O)c2cccnc2)ccc1N1CCOCC1`, the “activity, negative = inhibition” value is 3.64%.

As for `CC(=O)c1c(C)[nH]c(C(=O)COC(=O)c2cccc(S(=O)(=O)N(C)c3ccccc3)c2)c1C`, the Potency was 5.62 µM (active).

With `O=C(Nc1cccc(Cl)c1N1CCOCC1)c1cccnc1`, the “activity, negative = inhibition” value was 6.12%.

`COc1cccc(CNC(=O)CCCC(=O)Nc2cccc([N+](=O)[O-])c2)c1`: the “activity, negative = inhibition” value is -1.57%.

Consider `CN(NS(=O)(=O)c1cccs1)c1ncc(C(F)(F)F)cc1Cl`, for which the Potency was 5.01 µM (active).

With `N#CNC1=NCN(CCc2ccccc2)CN1`, the “activity, negative = inhibition” value is 7.1%.

On to `S=C1SCN(CCN2CCOCC2)CN1Cc1ccccc1`, for which the “activity, negative = inhibition” value was -3.69%.

For the molecule `CCCCn1c(=S)[nH]c2ncccc2c1=O`, the Potency is 3.55 µM (active).

As to `COc1ccccc1NC(=O)CN(c1ccccc1OC)S(=O)(=O)c1ccccc1`, the “activity, negative = inhibition” value is -0.747%.

As to `COc1ccc(S(=O)(=O)N(CC(=O)N/N=C/c2ccccc2C(=O)O)c2ccccc2OC)cc1`, the “activity, negative = inhibition” value was -5.97%.

For the molecule `COc1ccc(-c2nn(-c3ccccc3)cc2C(=O)Nc2nccs2)cc1OC`, the Potency is 22.4 µM (active).

Regarding `CC(C)OCCCNC(=O)c1cc(Sc2ccc(F)cc2)nc2ccccc12`, the “activity, negative = inhibition” value was -8.81%.

With `COc1cc(OC)c(OC)cc1/C=N/Nc1ncnc2c1[nH]c1ccc(C)cc12`, the “activity, negative = inhibition” value was -5.33%.

Turning to `COC1=C(N2CCOCC2)C(=O)c2ccccc2C1=O`, the “activity, negative = inhibition” value is 9.12%.

As to `COC(=O)C(C)Oc1ccc2c(c1)O/C(=C\c1cccc(Br)c1)C2=O` (stereo not drawn), the “activity, negative = inhibition” value was -2.72%.

For the molecule `CCCS(=O)(=O)N1CCN=C1SCc1cccc(F)c1`, the “activity, negative = inhibition” value is -4.15%.

As to `COc1ccc(-c2noc(CNC(=O)C(C)Oc3ccccc3)n2)cc1` (stereo not drawn), the “activity, negative = inhibition” value is 0.666%.

For `COc1ccc2[nH]c3nc(SCC(=O)NC4CC4)nnc3c2c1`, the “activity, negative = inhibition” value is -4.94%.

With `COc1ccc(C(=O)Nc2ncc3c(n2)-c2ccccc2CC3)cc1`, the “activity, negative = inhibition” value is -1.61%.

For `Cc1ccc(CS(=O)(=O)c2ncc(Cl)c(C(=O)Nc3nnc(C)s3)n2)cc1`, the Potency was 6.31 µM (active).

Take `Cc1cccc(NC(=S)N2CCCC(c3nc4ccccc4[nH]3)C2)c1` (stereo not drawn): the activity, negative = inhibition is 5.42% [at 10 µM].

Consider `Cc1onc(-c2ccccc2)c1C(=O)N=C(N)c1ccc(Cl)cc1`, for which the “activity, negative = inhibition” value was 2.19%.

Turning to `CC(=O)Nc1cccc(NC(=O)c2c(-c3ccccc3)noc2C)c1`, the “activity, negative = inhibition” value is 1.1%.

Take `CCS(=O)(=O)N1Cc2ccccc2CC1C(=O)Nc1ccc(OC)cc1OC` (stereo not drawn): the “activity, negative = inhibition” value is -9.75%.

Regarding `Cc1ccc(CNC(=O)c2c(-c3ccccc3)noc2C)cc1`, the “activity, negative = inhibition” value was 2.32%.

Regarding `COc1ccc(CN2CC(C(=O)NCCc3ccc(Cl)cc3)CC2=O)cc1` (stereo not drawn), the “activity, negative = inhibition” value is -9.08%.

For `O=C(/C=C/Sc1ncn[nH]1)c1ccc(Cl)cc1`, the Potency was 4.47 µM (active).

Consider `O=c1cc(-c2ccc(O)c(O)c2)oc2cccc(O)c12`, for which the Potency was 12.6 µM (active).

With `NS(=O)(=O)c1ccc2nc(NC(=O)CS(=O)(=O)c3ccc(F)cc3)sc2c1`, the “activity, negative = inhibition” value was -1.43%.

For the molecule `CC1=C(C(=O)NC2CC(C)(C)Cc3c2cnn3-c2ccc(C)cc2)OCCO1` (stereo not drawn), the “activity, negative = inhibition” value is -4.61%.

With `C[C@@H](NC(=O)OC(C)(C)C)c1nnc(S(=O)(=O)Cc2ccccc2)o1`, the Potency was 4.47 µM (active).

Take `Cc1onc(-c2ccccc2)c1C(=O)Nc1ccccc1C#N`: the “activity, negative = inhibition” value is -0.818%.

Regarding `Cc1ccc(Oc2ccc(N)cc2)cc1`, the “activity, negative = inhibition” value was -9.31%.

`Nc1ccc(Oc2ccc(Cl)cc2)cc1`: the “activity, negative = inhibition” value was 3.52%.

`CC(C)c1ccc(S(=O)(=O)NC2CCCC2)cc1`: the “activity, negative = inhibition” value is -5.01%.

As for `O=C(Nc1cc(N2CCOCC2)ncn1)NC1(C(F)(F)F)Oc2ccc(Cl)cc2O1` (stereo not drawn), the Potency is 15.8 µM (active).

For `O=c1c2cc([N+](=O)[O-])ccc2nc2n1CCC2`, the “activity, negative = inhibition” value is -7.99%.
